KCNH2 WT inh = inhibitors of human wildtype KCNH2 potassium channel; AID 720551; Q12809; activity change, % at 1.84 µM; hit rate 0.37% among 340,000; U2OS, BacMam KCNH2, thallium flux FluxOr; stronger effect = lower value;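 active = maximum activity change below -70%; inconclusive = maximum activity change between -70% and -50%; inactive = maximum activity change above -50%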
Target sequence (Q12809 whole entry, looked up): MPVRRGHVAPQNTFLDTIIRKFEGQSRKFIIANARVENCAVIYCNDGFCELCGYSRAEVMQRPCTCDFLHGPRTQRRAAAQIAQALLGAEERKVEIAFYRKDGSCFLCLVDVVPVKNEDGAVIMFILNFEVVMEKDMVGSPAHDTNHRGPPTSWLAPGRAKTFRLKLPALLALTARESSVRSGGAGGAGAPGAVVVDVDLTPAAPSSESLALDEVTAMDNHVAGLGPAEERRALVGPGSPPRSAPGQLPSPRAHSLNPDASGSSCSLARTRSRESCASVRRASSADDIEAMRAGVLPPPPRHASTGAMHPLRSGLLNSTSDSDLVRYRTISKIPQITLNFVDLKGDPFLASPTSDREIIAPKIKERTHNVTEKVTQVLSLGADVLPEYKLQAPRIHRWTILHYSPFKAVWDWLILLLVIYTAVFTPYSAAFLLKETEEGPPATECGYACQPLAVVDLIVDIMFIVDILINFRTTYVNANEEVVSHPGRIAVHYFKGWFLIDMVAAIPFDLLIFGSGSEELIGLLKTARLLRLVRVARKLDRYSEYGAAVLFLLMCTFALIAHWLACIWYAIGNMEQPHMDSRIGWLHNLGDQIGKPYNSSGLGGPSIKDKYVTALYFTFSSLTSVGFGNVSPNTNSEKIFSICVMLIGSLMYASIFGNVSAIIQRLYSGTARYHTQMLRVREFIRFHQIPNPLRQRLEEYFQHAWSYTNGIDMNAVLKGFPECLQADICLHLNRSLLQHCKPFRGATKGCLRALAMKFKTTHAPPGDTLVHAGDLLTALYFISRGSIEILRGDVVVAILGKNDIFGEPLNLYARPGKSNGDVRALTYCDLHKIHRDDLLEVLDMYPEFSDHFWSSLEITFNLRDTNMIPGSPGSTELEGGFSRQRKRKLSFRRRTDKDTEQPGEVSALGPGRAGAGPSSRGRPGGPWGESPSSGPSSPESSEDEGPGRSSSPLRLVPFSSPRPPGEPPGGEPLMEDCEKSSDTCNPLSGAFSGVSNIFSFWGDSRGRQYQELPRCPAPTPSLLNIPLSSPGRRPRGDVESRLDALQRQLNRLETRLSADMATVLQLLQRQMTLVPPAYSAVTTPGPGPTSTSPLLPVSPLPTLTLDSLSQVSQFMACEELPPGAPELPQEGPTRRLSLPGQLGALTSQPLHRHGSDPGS
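U2OS cells transduced with wild-type KCNH2 virus are loaded with FluxOr dye for 45 min, and thallium flux is measured in kinetic reads before and after stimulation buffer. Rate constants are normalized to DMSO controls.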
JMJD2E inh = inhibitors of human JMJD2E histone demethylase. B2RXH2. Potency, µM (series often up to 57.1 µM), hits mostly inhibitors. JMJD2E catalytic domain, FDH-coupled NADH fluorescence (FDH is formaldehyde dehydrogenase). hit rate 1.6% among 230,000; active = well fitted inhibition curve with a large enough effect, not every such curve was filed as active; inconclusive = small, poorly fitted or top-dose-only effect, or another doubt; inactive = no such curve, though single readings can be large or run the other way; note: nearly all actives have a fitted effect of over 50% in size
CtBP-E1A blk = blocks the CtBP interaction with E1A | AlphaScreen GST-E1A/His-CtBP binding, 1536-well; stronger effect = lower value | activity change, % (no concentration beside the values) | hit rate 0.49% among 340,000
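Homogeneous bead-based format: GST-tagged E1A captured on glutathione donor beads, His-tagged CtBP on nickel acceptor beads; compounds precede bead addition by 2 h at 37 °C.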
Six1-Eya2 inh = blocks human Six1 binding to Eya2; Q15475+O00167; AlphaScreen GST-Six1/His-Eya2 binding, biochemical; stronger effect = lower value; activity change, % (test concentration not listed); hit rate 0.56% among 360,000
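Homogeneous AlphaScreen proximity assay pairing GST-Six1 with His-tagged Eya2 (added as 5X mix: 250 nM and 500 nM) in 50 mM Tris pH 8.0, 300 mM NaCl, 1 mM TCEP. Glutathione donor and nickel acceptor beads; 1 h, 37 °C, dark.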
KCNH2 3.1 block = KCNH2 3.1 (human) potassium channel inhibition; U2OS KCNH2 3.1, thallium flux FluxOr; stronger effect = lower value; activity change, % (tested at about 1.8 µM); hit rate 0.95% among 340,000; AID 720553;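 active = maximum activity change below -70%; inconclusive = maximum activity change from -70% to -50%; inactive = maximum activity change above -50%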;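 note: thallium influx rate constant from kinetic fluorescence after stimulation buffer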
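Normalized rate constant (relative to positive and negative DMSO controls) derived from a 2 min kinetic fluorescence read after stimulation; U2OS cells expressing the 3.1 isoform via virus at 1.77 x 10^8 /mL.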
Numbers stand for hits; - = inactive; ? = inconclusive; . = no result given. Most compounds without a hit are left out; they make up all but 2% or so of the library. Cut-off read from the data, not from the text of the source, unless noted: active = activity change below about -65%; inconclusive = mostly about -30% to -63%; inactive = weaker than that.

SMILES	KCNH2 WT inh	JMJD2E inh	CtBP-E1A blk	Six1-Eya2 inh	KCNH2 3.1 block
O=c1cc(-c2ccccc2O)oc2ccc3ccccc3c12	.	-	.	.	.
CCC(C)(C)NC(=O)CN(C(=O)CNS(=O)(=O)c1ccc(F)cc1)c1ccc2c(c1)OCCO2	-	.	-	-	-
NC(N)=Nc1ccc(Cl)cc1	.	-	.	.	.
Cc1ccc2c(C)c(C(=O)NCc3ccc(S(N)(=O)=O)cc3)oc2c1	-	?	.	-	-
CNS(=O)(=O)c1ccc(CNC[C@H]2O[C@@H](n3cnc(C(N)=O)n3)[C@H](O)[C@@H]2O)cc1	-	.	-	-	-
CCCCC(CC)C(=O)Nc1cc(C(=O)NCCC)ccc1N1CCC2(CC1)CC(c1cccc(Br)c1)=NO2 (stereo not given)	-84.2	.	-	-	?
COc1ccc(CNC(=O)CN(C)Cc2ccccc2F)cc1OC	-	.	-	-	-
OC(CN1C2=NCCCN2c2ccccc21)c1ccc(Cl)cc1 (stereo not given)	-	-	-	-	-74.4
CN(C)c1ccc(N=C/C=C2/N(C)c3ccccc3C2(C)C)cc1	-	?	.	-68	?
COc1ccccc1C(=O)Nc1ccc2c(c1)nc1n2CCN(Cc2ccccc2)C1	-	?	-	-	-
Oc1ccc(C2Oc3cc(O)cc(O)c3CC2O)cc1 (stereo not given)	.	-	.	.	.
Cn1cccc1/C=C1\SC(=S)N(NC(=O)c2ccccc2Cl)C1=O	-	-	?	-72	-
COc1ccc2c(c1O)C(=O)c1ccccc1C2=O	.	-	.	.	.
Cc1nn(CCCC(=O)NC2CCC(C)CC2)c(=O)c2nn(-c3ccccc3)c(C)c12 (stereo not given)	-	.	-	-	-
O=C(Nc1cccc(S(=O)(=O)N2CCOCC2)c1)[C@@H]1CCCN1S(=O)(=O)c1ccc(Cl)cc1	-	-	-65	?	?
CCC(Oc1ccccc1)C(=O)NCc1ccc(S(N)(=O)=O)cc1 (stereo not given)	-	-	-	-	-
COc1ccc(NC(=O)c2ccccc2Cl)c(NC(=O)c2ccco2)c1	-	.	-	-	-
O=C(Cn1cncn1)NCCC(c1ccccc1)c1ccccc1	-	-	-	-	-
COc1ccc(/C=N/NC(=O)c2nc(-c3ccccc3)n(-c3ccccc3)n2)c(O)c1	-	18µM	?	?	-
Cc1ccc(C(=O)NN2C(=O)/C(=C/c3cccn3C)SC2=S)cc1	-	-	?	-69	-
Fc1ccc(CNC(=S)Nc2ccc(OC(F)F)cc2)cc1	-	-	.	-	-
COc1cccc(NC(=O)CSc2nc(N)cc(N)n2)c1	-	-	-	-	-
COc1ccc(C2=NCCn3cccc32)c(OC)c1	-	-	-	-	-
Cc1nc(N)nc(N/N=C/c2ccccc2)n1	-76	-	-	-	-
Cc1c(Cc2ccccc2)c(=O)oc2cc(O)ccc12	-	?	-	-	-
SMILES	KCNH2 WT inh	JMJD2E inh	CtBP-E1A blk	Six1-Eya2 inh	KCNH2 3.1 block
Cc1ccc(/C=N/NC(=O)C2CC(=O)N(c3ccccc3)C2)s1 (stereo not given)	-	-	-	-	-
Cn1ncc(C(N)=O)c1NC(=S)NC(=O)c1ccc(Br)o1	-	-	.	-	-
CN(CC1CCCO1)S(=O)(=O)c1ccc(C(=O)Nc2nc(-c3ccccn3)cs2)cc1 (stereo not given)	-	?	-92.2	?	-
C=CCN=c1scc(C)n1/N=C/c1ccc(O)c(O)c1	-	15.8µM	.	-	-
CCc1ccccc1N(CC)C(=O)C1CCN(c2ncnc3c2nc2n3CCCCC2)CC1	-	.	.	-	-
CCN(CC)c1ccc(/C=C2\C(=O)N(c3nnc(C)c(=O)[nH]3)N=C2C)cc1	-	?	-92	-92	-
CC(C)(C)c1nc2scc(-c3ccc(Cl)cc3)c2c(=O)o1	-	-	-	-	-82
CN(C)c1ccc(CN2CCC(C(=O)NC(c3ccc(F)cc3)c3ccc4ccccc4n3)CC2)cc1 (stereo not given)	.	.	?	-66	.
COC(=O)c1sc2cc(C(F)(F)F)cnc2c1-c1cccnc1	-	-	-	-72.1	-
Cn1c(Cl)c(/C=N/OC(=O)C2CC2)c2ccccc21	-	-	-	-	-92

Source: PubChem BioAssay (National Center for Advancing Translational Sciences (NCATS))
